Source: PubChem BioAssay (NCATS)
Inconclusive results are not listed. Entries that show only a call come without a potency. The source made the active and inactive calls. Unless noted, the call rests on the fitted dose curve; in most records, active means well fitted curve in the direction sought with a large enough effect; inconclusive means small, poorly fitted or top-dose-only effect, or another doubt; inactive means no such curve, though single readings can be large; an effect the other way counts as inactive or inconclusive.

Columns and labels:
[1] = molecular target: Cytochrome P450 3A4 (Homo sapiens) (UniProt P08684); experiment: qHTS Assay for Inhibitors and Substrates of Cytochrome P450 3A4 (AID 884); further: nearly all actives have a fitted effect of over 50% in size; further: potency means the concentration at half of the fitted maximal effect
Cytochrome P450 3A4 (Homo sapiens), sequence (P08684 whole entry, looked up): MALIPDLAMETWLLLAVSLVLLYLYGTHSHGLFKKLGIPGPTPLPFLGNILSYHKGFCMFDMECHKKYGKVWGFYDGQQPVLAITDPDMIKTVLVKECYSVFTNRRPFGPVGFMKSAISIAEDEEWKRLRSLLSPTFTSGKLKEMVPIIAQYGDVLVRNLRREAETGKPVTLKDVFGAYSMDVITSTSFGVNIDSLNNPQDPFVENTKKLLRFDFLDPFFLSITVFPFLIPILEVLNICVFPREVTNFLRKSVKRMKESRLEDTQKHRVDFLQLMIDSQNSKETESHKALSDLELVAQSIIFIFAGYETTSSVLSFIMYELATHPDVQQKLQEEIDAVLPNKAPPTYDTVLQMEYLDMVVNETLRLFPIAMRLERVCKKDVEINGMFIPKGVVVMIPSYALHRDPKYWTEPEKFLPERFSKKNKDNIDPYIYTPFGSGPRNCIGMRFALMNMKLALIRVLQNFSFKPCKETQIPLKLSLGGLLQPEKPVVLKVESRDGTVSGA
Procedure, shortened: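 20 nM human CYP3A4 with 25 uM Luciferin-PPXE (at KM) in 200 mM KPO4, preincubated 10 min with compound; NADPH regeneration started a 60 min RT reaction. Luciferin detected by luminescence, normalized to 57 uM ketoconazole as full inhibition.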

[2] = molecular target: Cytochrome P450 3A4 (Homo sapiens) (UniProt P08684); experiment: qHTS Assay for Activators of Cytochrome P450 3A4 (AID 885); further: nearly all actives have a fitted effect of over 65% in size
Procedure, shortened: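 Signal was normalized against complete inhibition by 57 uM ketoconazole. The reaction used 20nM CYP3A4 with 25uM Luciferin-PPXE, 10-min compound preincubation and a 60-min NADPH-supported step at RT.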

[3] = Confirmation and Secondary Assay for Modulators of Hemoglobin Beta Chain Splicing at IVS2 654 locus (AID 910)
Procedure, shortened: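 HeLa cells stably carrying EGFP interrupted by mutant beta-globin IVS2-654 intron (CMV-driven) were treated with compound for 2 days at 37C; corrected splicing was scored as total peak GFP intensity per well (488 nm excitation, 500-520 nm emission).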

[4] = Confirmation and Secondary Assay for Modulators of Hemoglobin Beta Chain Splicing at IVS2 705 locus (AID 930);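 further: HeLa cells stably expressing the EGFP-705 splicing reporter; GFP fluorescence per well restored by corrected splicing of the IVS2-705 intron in EGFP; series mostly up to about 46 µM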
Procedure, shortened: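 Read-out: total peak GFP fluorescence per well (488 nm excitation, 500-520 nm emission) by laser-scanning cytometry. Cells: HeLa EGFP-705 splicing reporter, 2 days compound exposure in Optimem/2% FCS.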

[5] = molecular target: Ubiquitin carboxyl-terminal hydrolase 1 (Homo sapiens) (UniProt O94782); experiment: Inhibitors of USP1/UAF1: Pilot qHTS (AID 504865); further: nearly all actives have a fitted effect of over 35% in size; further: potency means the concentration at half of the fitted maximal effect
Ubiquitin carboxyl-terminal hydrolase 1 (Homo sapiens), sequence (O94782 whole entry, looked up): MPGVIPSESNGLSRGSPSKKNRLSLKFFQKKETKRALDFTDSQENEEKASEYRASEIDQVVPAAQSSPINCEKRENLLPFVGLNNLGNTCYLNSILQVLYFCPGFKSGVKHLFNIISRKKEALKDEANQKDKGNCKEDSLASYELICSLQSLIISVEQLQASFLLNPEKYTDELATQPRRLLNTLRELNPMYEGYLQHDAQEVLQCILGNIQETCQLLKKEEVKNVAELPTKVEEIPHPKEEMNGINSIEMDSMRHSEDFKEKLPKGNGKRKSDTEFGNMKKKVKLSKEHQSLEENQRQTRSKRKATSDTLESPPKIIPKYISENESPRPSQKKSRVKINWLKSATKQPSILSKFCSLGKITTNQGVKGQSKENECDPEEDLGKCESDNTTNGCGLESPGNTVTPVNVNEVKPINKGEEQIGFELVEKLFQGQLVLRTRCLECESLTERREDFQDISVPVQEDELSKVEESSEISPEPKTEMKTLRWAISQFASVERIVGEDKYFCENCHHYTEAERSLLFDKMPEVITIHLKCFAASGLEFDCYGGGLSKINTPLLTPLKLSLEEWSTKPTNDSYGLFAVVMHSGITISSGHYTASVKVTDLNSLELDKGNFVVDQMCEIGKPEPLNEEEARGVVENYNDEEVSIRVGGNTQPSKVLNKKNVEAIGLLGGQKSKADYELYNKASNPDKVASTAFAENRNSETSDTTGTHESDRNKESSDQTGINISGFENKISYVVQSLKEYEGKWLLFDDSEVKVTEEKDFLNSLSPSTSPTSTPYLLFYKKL
Procedure, shortened: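 In 50mM HEPES pH 7.8 containing 0.5mM EDTA, 1mM TCEP, 0.1 mg/ml BSA and 0.01% Tween-20, 1nM USP1/UAF1 is exposed to compound for 15 min, then Ub-Rho (150nM final) is added and fluorescence is read over time.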

[6] = molecular target: DNA dC->dU-editing enzyme APOBEC-3G (Homo sapiens) (UniProt Q9HC16); experiment: qHTS for inhibitors of Vif-A3G interactions: Validation (AID 588379)
DNA dC->dU-editing enzyme APOBEC-3G (Homo sapiens), sequence (Q9HC16 whole entry, looked up): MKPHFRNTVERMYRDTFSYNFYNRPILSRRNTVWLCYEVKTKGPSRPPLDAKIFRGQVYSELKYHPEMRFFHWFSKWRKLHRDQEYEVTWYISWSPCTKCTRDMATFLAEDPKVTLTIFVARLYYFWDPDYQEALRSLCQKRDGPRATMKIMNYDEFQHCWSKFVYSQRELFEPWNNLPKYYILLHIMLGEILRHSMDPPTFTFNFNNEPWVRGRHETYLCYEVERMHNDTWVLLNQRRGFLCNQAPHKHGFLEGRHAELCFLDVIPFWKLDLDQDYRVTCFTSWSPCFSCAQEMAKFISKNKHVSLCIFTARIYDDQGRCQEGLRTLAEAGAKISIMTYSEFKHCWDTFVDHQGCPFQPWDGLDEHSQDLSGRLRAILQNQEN
Procedure, shortened: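 HeLa cells stably expressing Vif and A3G-eYFP, 700 cells/well, incubated overnight at 37 deg C, then exposed to compound overnight at 37 deg C. Inhibition of Vif-mediated degradation read as increased yellow fluorescence (Ex 488/Em 500-530) by laser-scanning cytometry.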

[7] = molecular target: Mitogen-activated protein kinase 10 (Mus musculus) (UniProt Q61831); experiment: JNK3 AlphaScreen Assay (AID 530; active means well fitted curve in either direction with a large enough effect, not every such curve was filed as active;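 further: kinase came from lysate of stimulated human HepG2 cells; signal reports phosphorylation of biotinylated GST-cJun 1-79 at Ser73 with 10 µM ATP; series mostly up to about 57 µM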)
Procedure, shortened: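 Inhibitors reduce antibody binding to phosphorylated biotin-cJun, lowering AlphaScreen luminescence. Lysates from HepG2 cells pre-activated by IL-1beta plus TNF-alpha supplied JNK3; compounds were titrated.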

C=C1CCC2C(CC2(C)C)C(=O)CCC1O (stereo not given)
Potency [1]: 2 µM (active)
Potency [2]: inactive
outcome [3]: inactive
outcome [4]: inactive
Potency [5]: inactive

CC1(C)CC[C@]2(C(=O)O)CC[C@@]3(C)C(=CCC4[C@@]5(C)CCC(O)C(C)(C)C5CC[C@@]43C)C2C1 (stereo not given in full)
Potency [1]: inactive
outcome [3]: inactive
outcome [4]: inactive
Potency [5]: inactive

COc1ccc(-c2cc(=O)c3c(OC(C)=O)cc(OC(C)=O)cc3o2)cc1
Potency [1]: 25.1 µM (active)
Potency [2]: inactive
outcome [3]: inactive
outcome [4]: inactive
Potency [5]: inactive

COc1ccc(-c2oc3ccccc3c(=O)c2O)cc1
Potency [2]: inactive
Potency [5]: inactive
Potency [6]: inactive

CC(=O)OC1CC[C@@]2(C)C3CC[C@@]4(C)C(CC5O[C@@]6(CCC(C)CO6)C(C)C54)C3CC[C@@H]2C1 (stereo not given in full)
Potency [1]: inactive
outcome [3]: inactive
outcome [4]: inactive
Potency [5]: inactive

Nc1nc(=O)n(C2OC(CO)C(O)C2O)cc1Cl (stereo not given)
Potency [1]: inactive
outcome [3]: inactive
Potency [5]: inactive

COc1c2ccoc2cc2oc(C)cc(=O)c12
Potency [1]: 3.16 µM (active)
Potency [2]: inactive
outcome [3]: inactive
outcome [4]: inactive
Potency [5]: inactive

CCC(=O)O[C@H]1C(O[C@@H]2C(C)[C@H](O[C@H]3C[C@@](C)(OC)C(O)C(C)O3)C(C)C(=O)OC(CC)[C@@](C)(O)C(O)[C@H](C)C(=O)C(C)C[C@]2(C)O)OC(C)CC1N(C)C (stereo not given in full)
Potency [1]: 0.631 µM (active)
Potency [2]: inactive
outcome [3]: inactive
outcome [4]: inactive
Potency [5]: 20 µM (active)

C=C1c2cccc(O)c2C(O)=C2C(=O)[C@]3(O)C(O)=C(C(N)=O)C(=O)C(N(C)C)C3C(O)C12 (stereo not given in full)
Potency [1]: inactive
outcome [3]: inactive
Potency [5]: 39.8 µM (active)

O[N+]1=CC=CCC1=S.On1ccccc1=S.[Zn]
Potency [1]: inactive
outcome [3]: inactive
outcome [4]: inactive
Potency [5]: inactive

CNC1C(O)C2OC3OC(C)CC(=O)[C@@]3(O)O[C@H]2[C@H](NC)C1O (stereo not given in full)
outcome [3]: inactive
Potency [5]: inactive

CNCC(O)c1cccc(O)c1 (stereo not given)
outcome [3]: inactive
outcome [4]: inactive
Potency [5]: inactive

COC(=O)CC1[C@@]2(C)C[C@@]34OC5(C)OC6(CC[C@@]7(C)C(c8ccoc8)OC(=O)C(C(C)=O)C7[C@]6(O5)C(O)[C@@]3(O)C2O)[C@]14C (stereo not given in full)
Potency [2]: inactive
outcome [3]: inactive
outcome [4]: inactive
Potency [5]: inactive

CCC/C=C(\CCC)C(NC(=O)c1ccco1)c1ccc(C(=O)OC)cc1 (stereo not given)
outcome [7]: inactive

NCC1O[C@H](O[C@@H]2C(O)[C@H](O[C@H]3OC(CO)C(O)C(N)C3O)[C@@H](N)C[C@H]2N)[C@@H](N)CC1O (stereo not given in full)
outcome [3]: inactive
outcome [4]: inactive
Potency [5]: inactive

CC(C)CC1(C(=O)NCc2ccccn2)C=CCN1C(=O)c1ccccc1 (stereo not given)
outcome [7]: inactive

Cc1nnc(SCC2=C(C(=O)O)N3C(=O)C(NC(=O)Cn4cnnn4)[C@@H]3SC2)s1 (stereo not given in full)
outcome [3]: inactive
Potency [5]: inactive

COCCn1c(C(=O)N2CCCC2)cc2c1C[C@H]1CN(C(=O)c3ccccc3)[C@@](Cc3ccc(OC)cc3)(C(=O)OC)[C@@H]21
outcome [7]: inactive

COC(=O)[C@@]1(Cc2ccc(OC)cc2)[C@H]2c3cc(C(=O)N4CCCC4)n(Cc4ccc(OC)c(OC)c4)c3C[C@H]2CN1C(=O)c1ccccc1
outcome [7]: inactive

COC(=O)[C@@]1(Cc2ccc(F)cc2)[C@H]2c3cc(C(=O)N(C)C)n(Cc4ccc(OC)c(OC)c4)c3C[C@H]2CN1C(=O)c1ccccc1
outcome [7]: inactive

COC(=O)[C@@H]1C[C@H]1[C@@H](NS(=O)(=O)c1ccc2ccccc2c1)c1ccccc1
outcome [7]: inactive

CCCC/C=C/C(NC(=O)c1ccc(C(=O)OC)cc1)c1ccccc1 (stereo not given)
outcome [7]: inactive

CNC1C(O)C(O[C@H]2C(O)[C@@H](OC3OC(CN)=CCC3N)[C@H](N)C[C@@H]2N)OC[C@]1(C)O (stereo not given in full)
outcome [3]: inactive
outcome [4]: inactive
Potency [5]: inactive

COc1ccc(-c2c(O)c3c(OC)c4c(cc3oc2=O)OC(C)(C)CC4)cc1
Potency [2]: inactive
outcome [3]: inactive
outcome [4]: inactive
Potency [5]: inactive

COc1cc2c(cc1OC)C(=O)OC2
Potency [2]: inactive
outcome [3]: inactive
outcome [4]: inactive
Potency [5]: inactive

CCCC[C@@H]1C[C@H]1C(NC(=O)c1ccco1)c1ccccc1C(F)(F)F (stereo not given in full)
outcome [7]: inactive

COC(=O)[C@H]1C[C@@H]1[C@H](NS(=O)(=O)c1ccc2ccccc2c1)c1ccccc1
outcome [7]: inactive

COc1ccc(CNC(=O)[C@H](C)[C@@H]2C[C@@]2(C)[C@@H](NC(=O)OCc2ccccc2)c2ccccc2)cc1OC
outcome [7]: inactive

C[Si](C)(C)C#Cc1ccccc1NC(=S)Nc1ccccc1
outcome [7]: inactive

Cc1cc(C(=O)N[C@@H](c2ccccc2)[C@]2(C)C[C@H]2[C@@H](C)C(=O)Nc2ccc3ccccc3c2)no1
outcome [7]: inactive

OC1C=C2CCN3Cc4cc5c(cc4C(C1O)C23)OCO5 (stereo not given)
outcome [3]: inactive
Potency [5]: inactive
